Cycloheximide cs: Cycloheximide Counterscreen for Small Molecule Inhibitors of Shiga Toxin. cell reporter, cycloheximide protein synthesis inhibition counterscreen. max response, %. hit rate 12% among 300,000; in the data active = max response mostly above about 13%, no sharp cut-off; inactive = mostly below about 14%; note: read at 38.3 µM for the half of the compounds with a filed dose; 0% is about no effect
Pf growth 48h: Primary qHTS for delayed death inhibitors of the malarial parasite plastid, 48 hour incubation | P. falciparum luciferase growth in erythrocytes, 48 h | Potency, µM (highest dose often 28.7 µM), without a hit: top-dose activity change, negative = inhibition, hits mostly inhibitors | hit rate 5.9% among 310,000 | AID 504832, 2011; note: potency is the fitted concentration of half-maximal effect; % is set by controls: 0 for no effect and ±100 for the full control effect
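Parasite viability was followed by luminescence of a genomically integrated firefly luciferase. Cultures held 0.1% parasitemia at 2% hematocrit (final), incubated under 5% CO2 at 37 C.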
Pf growth 96h: Primary qHTS for delayed death inhibitors of the malarial parasite plastid, 96 hour incubation. P. falciparum luciferase reporter growth, 96 h. Potency, µM (titrated, usually from 28.7 µM), inactives show at the top dose activity change, negative = inhibition, actives largely listed as inhibitors. hit rate 6.9% among 320,000; note: potency is the fitted concentration of half-maximal effect; % is set by controls: 0 for no effect and ±100 for the full control effect
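96 h incubation, 37 C, 5% CO2, of luciferase-reporter P. falciparum-infected RBCs (2% hematocrit, 0.05% parasitemia final) with test compounds; endpoint luminescence.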
HCMV inh: qHTS Assay for inhibitors of the human cytomegalovirus (HCMV); HFF cells, HCMV-luciferase reporter, 72 h; stronger effect = lower value; hit rate 4.5% among 410,000; activity change, negative = inhibition, % at 57.5 µM; in the data active = activity change below about -60%; inconclusive = no clear call, values can overlap the other calls; inactive = above about -39%; note: % is set by controls: 0 for no effect and ±100 for the full control effect
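Screen run at 2 compound doses on HFFs infected with reporter HCMV, MOI 1 PFU/cell. Luciferase activity from cell lysates at 72 h post infection gave inhibition relative to buffer-only and Salinomycin wells.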
Shiga toxin inh: A qHTS for Small Molecule Inhibitors of Shiga Toxin. Vero cells, Shiga toxin protein synthesis inhibition reporter. hit rate 9.2% among 290,000. inhibition, % at 38.7 µM; in the data active = inhibition mostly above about 28%, no sharp cut-off; inactive = mostly below about 43%; note: 0% is about no effect
The depositor's hits bear a star; i = inactive; ? = inconclusive; . = no result given; [ ] = remark or other dose. Rows were chosen to be rich in hits. Some 20% of all compounds tested hit in one or more screens of this group. Unless noted, calls come from the whole dose curve; as a rule, active = well fitted inhibition curve with a large enough effect; inconclusive = small, poorly fitted or top-dose-only effect, or another doubt; inactive = no such curve, though single readings can be large or run the other way.

SMILES	Cycloheximide cs	Pf growth 48h	Pf growth 96h	HCMV inh	Shiga toxin inh
O=C(c1ccc(N2CCN(C(=O)c3ccc(F)c(F)c3)CC2)cc1)c1cccc(F)c1	3	-20%	?	-72*	-14
Oc1cccc(Nc2ncnc3sc4c(c23)CCCC4)c1	.	.	.	-10	.
CC(=O)c1c(C)[nH]c(C(=O)OCc2cccc(Cl)c2)c1C	36*	-6%	21%	41	82*
CCc1ccc(OCCCC(=O)Nc2ccc(N3CCOCC3)cc2)cc1	2	-18%	7.4µM*	-40	1
CCOC(=O)N1CCN(C(=O)c2cc(COc3ccc(Cl)cc3OC)on2)CC1	-2	3%	?	-23	-6
O=C(/C=C/c1ccc([N+](=O)[O-])cc1)Nc1cccnc1	43*	54%	52%	52	112*
O=C(c1ccccc1)c1ccc(C(=O)N2CCN(c3ccc(O)cc3)CC2)cc1	.	.	.	-78*	.
O=C(c1ccc2c(c1)N(Cc1ccccc1)C(=O)c1ccccc1S2(=O)=O)N1CCCCCC1	.	.	.	-37	.
O=c1cc2oc3cc(O)c(O)cc3c(-c3ccccc3[N+](=O)[O-])c-2cc1O	-8	?	96%	-64*	-1
O=C(NCc1nc2cccnc2n1Cc1ccc(F)cc1)c1ccccc1C(F)(F)F	.	.	.	-61*	.
Clc1ccc(-c2nnn(Cc3nc4ccccc4s3)n2)cc1	25*	73%	36%	129	96*
C=C1CC(Cn2cc(Br)c(=O)[nH]c2=O)(c2ccc(-c3ccccc3)cc2)OC1=O (centres undefined)	.	.	.	-97*	.
CCCCn1c(O)c(C(C)=Nc2c(C)n(C)n(-c3ccccc3)c2=O)c(=O)[nH]c1=O	-4	9%	?	-29	-14
O=C(O)c1cn(CCOc2ccccc2Cl)c2ccccc12	38*	246%	114%	-30	50*
CC(C)CCNC(=O)c1ccc2c(c1)nc1n2CCCCC1	.	.	.	-7	.
CCc1ccc(-c2nc3c(c(SCc4ccccc4)n2)Cc2c(CO)cnc(C)c2O3)cc1	.	.	.	-1	.
O=C(CSc1nnc(CNC(=O)c2c(F)cccc2F)o1)c1ccc(Cl)cc1	.	.	.	2	.
C=C(C)CSc1nc2nc(C)c(Br)cc2[nH]1	30*	33%	.	31	81*
Cn1c(NCc2ccco2)nc2ccccc21	12*	60%	32%	97	15
O=C(COC(=O)CCNS(=O)(=O)c1ccccc1)Nc1ccc(OC(F)F)cc1	.	1%	-16%	-5	.
CC1=C/C(=N\NC(=S)NCc2ccccc2)CC1	26*	?	?	-29	56*
C/C(=N\NC(=O)C1(C)CC1(Br)Br)c1cccc(NC(=O)C(C)(C)C)c1 (centres undefined)	8	9%	?	-20	-6
C[C@@H]1CN([C@@H](C)CO)C(=O)CCCn2nncc2CO[C@H]1CN(C)Cc1ccc(O)cc1	.	.	.	20	.
Cc1cccc(-n2c(CNC(=O)c3cccc(F)c3)nnc2SCC(=O)Nc2ccccc2F)c1	.	.	.	-2	.
O=C(Cn1nc(-c2nn(CC(=O)c3ccccc3)c3[n+]2CCCCC3)[n+]2c1CCCCC2)c1ccccc1	-1	?	-23%	24	3
SMILES	Cycloheximide cs	Pf growth 48h	Pf growth 96h	HCMV inh	Shiga toxin inh
O=C(CCN1CCC(c2ccccc2)C1)c1ccc2c(c1)OCCO2 (centres undefined)	13*	2%	-5%	43	19
CCOc1ccc(-c2nc(CSc3nnc(N)s3)cs2)cc1OC	33*	25%	.	83	85*
N=c1ccn(O)cc1CCc1ccccc1	.	.	.	18	.
CC(=O)c1nn(-c2ccc(C(F)(F)F)cc2)c(=O)[nH]c1=O	-2	-3%	2%	-15	-3
CC1CCCC(NC(=S)NC(=O)c2cncc(Br)c2)C1C (centres undefined)	-2	13µM*	23%	47	18
COc1ccc(NC(=O)Cc2c(C)n(C(=O)c3ccc(Cl)cc3)c3ccc(OC)cc23)cc1	13	?	3.3µM*	8	28
O=C(Cc1ccc(F)cc1)NCCc1ccc(F)cc1	6	.	-25%	-38	-4
Cn1c(CN2CCCCC2)nc2cc(NC(=O)c3cccs3)ccc21	28*	10µM*	-27%	-31	43*
Cc1cccc(N2CCN(S(=O)(=O)c3ccc(F)c(C(=O)Nc4cccc(Cl)c4C)c3)CC2C)c1 (centres undefined)	.	.	.	-15	.
NC(=O)c1cnn2c(-c3ccc(Cl)cc3Cl)ccnc12	-4	3%	2%	.	-4
COc1ccc(NS(=O)(=O)c2ccc(C)c(C(=O)NC3CCN(Cc4ccccc4)CC3)c2)cc1	-2	10µM*	7.4µM*	?	-2
NC(=O)C1CCN(C(=O)c2ccc3c(c2)N(Cc2cccc(Cl)c2)C(=O)c2ccccc2S3(=O)=O)CC1	.	.	.	-25	.
C[C@@H]1CCC(=O)N(CC[C@H](Oc2ccccc2)c2ccccc2)CC1	-2	?	?	-64*	1
Cc1ccccc1NC(=O)NCc1ccc2c(c1)OCO2	11	26%	?	45	10
COc1ccc(CNC(=O)COc2ccc(S(=O)(=O)N3CCCCC3)cc2Cl)cc1	-3	13µM*	-24%	5	-3
Cc1ccc(O)c(C(=O)c2cnn(C(=O)COc3ccccc3C#N)c2)c1	1	15%	12%	.	13
CC(C)C[C@H](NC(=O)c1[nH]cnc1C(=O)N[C@@H](C)C(=O)OC(C)(C)C)C(=O)OC(C)(C)C	-3	7.4µM*	9.3µM*	?	-2
COc1ccc(C2=NNC(=Nc3cc(S(=O)(=O)N(C)C)ccc3C)SC2)c(OC)c1	-2	1.7µM*	-13%	-98*	13
CCOC(=O)C1=NNC(C(=O)c2ccc(C)cc2)C1c1ccc(C)cc1 (centres undefined)	5	10µM*	22%	-34	32
COc1ccc(Br)cc1C(=O)Nc1ccc(C(=O)O)cc1	-4	-1%	30%	30	14
CCSc1nnc(-c2ccccc2SC)o1	20	i	8.3µM*	4	35
COc1ccc(C(=O)c2cn(CC(=O)Nc3cc(C)ccc3C)c3nc(C)ccc3c2=O)cc1	.	.	.	9	.
CCN(CC(=O)Nc1c(F)cccc1F)C(=O)c1ccc(=O)n(Cc2ccccc2)n1	-2	62%	-2%	33	-2
Cn1ccnc1C1CCCCN1C(=O)c1cc(COc2ccc(F)cc2Cl)on1 (centres undefined)	-2	?	19%	-5	-12
CNCC(O)Cn1c2c(c3ccccc31)CCCC2 (centres undefined)	0	10µM*	11%	0	-6
Cc1cc(OCC(=O)Nc2ccncc2)ccc1Br	-8	-11%	13%	-90*	-19
O=C(Nc1ccccc1OCc1cc(=O)n2ccccc2n1)c1cccc(Br)c1	.	.	.	19	.
CC(C(=O)NC(C)(C)C)N(C(=O)CS(=O)CC(=O)Nc1ccc(F)cc1)c1ccccc1F (centres undefined)	9	4%	?	-15	9

Bioassay records deposited in PubChem by National Center for Advancing Translational Sciences (NCATS).
